From PubChem BioAssay AID1220 (Sanford-Burnham Center for Chemical Genomics, 2008) come the findings set out here.

The inhibition is the change of the read-out against control, counted positive when it falls.

Structures are written as SMILES. Out of some 190,000 compounds screened, about 1,300 (0.68%) were called active. The entries come from a sample that favours actives as a whole. Values without a mark were called inactive. Cut-off read from the data, not from the text of the source: active = inhibition above about 50%; inactive = the rest.

Chain of Mannose-6-phosphate isomerase (Homo sapiens) (P34949 whole entry, looked up): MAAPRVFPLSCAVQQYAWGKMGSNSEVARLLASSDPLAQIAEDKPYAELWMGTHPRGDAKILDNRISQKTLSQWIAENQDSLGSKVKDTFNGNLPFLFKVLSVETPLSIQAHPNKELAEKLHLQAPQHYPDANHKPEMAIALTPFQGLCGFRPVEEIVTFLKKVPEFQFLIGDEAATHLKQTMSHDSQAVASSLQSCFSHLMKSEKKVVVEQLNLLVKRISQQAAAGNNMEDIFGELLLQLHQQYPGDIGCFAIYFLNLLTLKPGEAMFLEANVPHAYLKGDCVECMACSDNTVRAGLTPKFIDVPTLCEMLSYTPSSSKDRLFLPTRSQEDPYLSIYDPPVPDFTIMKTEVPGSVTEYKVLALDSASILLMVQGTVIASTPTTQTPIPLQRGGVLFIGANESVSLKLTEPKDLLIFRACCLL

The experiment addresses Mannose-6-phosphate isomerase (Homo sapiens) (UniProt P34949). Put plainly: MPI inhibition at elevated mannose 6-phosphate – biochemical, fluorescence intensity, high mannose 6-phosphate, primary screen (AID 1220). Particulars: recombinant PMI enzyme, coupled fluorescence intensity; at 20 µM; hits give high values.
Turning to `Cc1c(C)c2ccc(OS(C)(=O)=O)c(C)c2oc1=O`, the inhibition was -10.6%. With `CCC(=O)NC(NC(=S)Nc1cccc2cccnc12)C(Cl)(Cl)Cl` (stereo not drawn), the inhibition was 37.8%. As for `Cc1occc1C(=O)N/N=C/c1cnn(C)c1C`, the inhibition was 64% (active). Then `CC1=NOC(=O)/C1=C/c1ccc(-c2ccc(Cl)cc2)o1`, with 13.4%; and `CCC(CC)c1nnc(NC(=O)c2c(C)nn(Cc3ccccc3Cl)c2C)s1`, with 3%. For `C=CCn1c(NC(=O)c2ccccc2Cl)c(C#N)c2nc3ccccc3nc21` the value was 54.5% (active); for `Cc1nn(C)c(C)c1CS(=O)(=O)c1ccccc1`, 2.6%. For `CC(C)(C)NCC(=O)N/N=C/c1ccc(OCc2ccccc2)cc1` the value was -4.4%; for `Cc1ccc([N+](=O)[O-])cc1NC(=O)C[n+]1ccccc1`, 22.2%. Take `C=CCNC(=O)c1ccc2c(c1)nnn2C`: the inhibition was 3.7%. `Cc1c(O)ccc(NS(=O)(=O)c2ccccc2)c1C`: the inhibition was 5%.

Take `Fc1ccccc1COc1ccc2ccccc2c1CNc1nn[nH]n1`: the inhibition is -1.6%.

For the compound `Cc1ccc2cccc(NC(=O)C(F)(F)F)c2n1`, the inhibition was 9.3%. For `CCN(CC)C(=O)NC1CC2CCCC(C1)N2Cc1ccccc1` (stereo not drawn) the value was -8.6%; for `CCN(CC)c1ccc(/C=N/Nc2ccc(C)cc2)c(O)c1`, -70.5%; for `CN(C)c1ccc(N/C=C/C(=O)C(F)(F)F)cc1`, 56.5% (active). For `O=C(Cc1ccc(Cl)cc1)NCCS(=O)c1ccc(Cl)cc1` (stereo not drawn) the value was 8%; for `O=c1c2c([N+](=O)[O-])cc([N+](=O)[O-])cc2sn1-c1ccc(Br)cc1`, 104% (active).

As to `O=C(c1cccc(F)c1)N1CCN(c2cc(N3CCCCC3)c(F)cc2[N+](=O)[O-])CC1`, the inhibition is 15.2%. For `COc1cc(C(=O)ON=C2C(C)=CC(=O)C=C2C)cc(OC)c1OC` the value was 71.8% (active); for `COc1ccc2c(C)c(Cc3ccccc3)c(=O)oc2c1OC`, 0.1%. For `CCN(C#N)c1nc(NC(C)C)nc(NC(C)(C)C)n1` the value was 5.4%; for `O=[N+]([O-])c1ccccc1S(=O)(=O)N1CCN(Cc2ccc3c(c2)OCO3)CC1`, -3.6%. For `CCOC(=O)c1c(C)n(C)c2ccc(O)c(CN3CCN(C)CC3)c12` the value was 54.1% (active); for `CN1CCN(S(=O)(=O)c2ccc(NC(=O)c3csc4ccccc34)cc2)CC1`, -13.4%.

Turning to `O=C(O)c1ccccc1C(=O)Nc1ccccn1`, the inhibition was 7.2%.

For the compound `CN1CCc2ccccc2C1C1CCNCC1` (stereo not drawn), the inhibition was 8.3%. For `COc1ccc(S(=O)(=O)CCC(=O)N2CCN(c3ccc(F)cc3)CC2)cc1` the value was -1.5%.

Take `CCn1c(SCc2nc3sc(C(=O)O)c(C)c3c(=O)[nH]2)nnc1-c1ccc(Cl)cc1`: the inhibition was -1%. Regarding `Cc1ccc(Cc2cnc(NC(=O)/C(C#N)=C/c3ccc(-c4ccccc4[N+](=O)[O-])o3)s2)cc1`, the inhibition was 30.3%. Consider `CCOC(=O)CC(NS(=O)(=O)c1ccc(OC)c(C)c1)c1cccc([N+](=O)[O-])c1` (stereo not drawn), for which the inhibition was 12.1%. For `O=C(COC(=O)CCc1ccccc1)Nc1cc(S(=O)(=O)N2CCOCC2)ccc1N1CCCC1` the value was 7.1%; for `O=C(Oc1cccc2cccnc12)c1cccc(N2C(=O)C3C4CCC(C4)C3C2=O)c1` (stereo not drawn), 51.9% (active). Regarding `Cc1cccc(/C=N\Nc2nnc(-c3ccccc3)c(=O)[nH]2)c1`, the inhibition was 7.5%. Then `Cc1[nH][nH]c(=O)c1C(c1c(C)[nH][nH]c1=O)c1cn(Cc2cccc3ccccc23)c2ccccc12`, with 56% (active); and `O=C1C2C3C=CC(C4CC34)C2C(=O)N1/N=C/c1ccc(-c2ccc(F)cc2[N+](=O)[O-])o1` (stereo not drawn), with 14.4%. Then `CN(C(=O)c1cccnc1)c1nnc(-c2ccccn2)s1`, with 2%; and `O=C(Cc1c(Cl)cccc1Cl)OCC(=O)N1CCc2ccccc2C1`, with -1%.
